Test results as given in PubChem BioAssay.
The source made the active and inactive calls.

Assay: plasmodial surface anion channel blockers, osmotic lysis – cell-based, P. falciparum Indochina, OD700, 2 h, primary screen (AID 1155);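 further: lysis reports solute entry through the parasite surface anion channel PSAC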
Conditions: P. falciparum Indochina infected erythrocytes, higher = more signal, called active from +8 up or from −8 down

z-score, inactive:
CCOC(=O)[C@H](Cc1ccccc1)NC(=O)CCC1CC(OC(=O)NCc2ccc3c(c2)OCO3)CC2(CCCC(COC(=O)NCCOC)O2)O1 (stereo partly specified) -1.39
CCOC(=O)[C@H](Cc1ccccc1)NC(=O)CCC1CC(OC(=O)NCc2ccc3c(c2)OCO3)CC2(CCCC(COC(=O)NCCCN3CCCC3=O)O2)O1 (stereo partly specified) 0.274
COC(=O)[C@H](C)NC(=O)CCC1CC(OC(=O)NCCc2ccc(F)cc2)CC2(CCCC(COC(=O)NCCOc3ccccc3)O2)O1 (stereo partly specified) -0.257
O=C1CCCC=C1C(O)C1CCCCC1 (stereo unspecified) 0.494
CCOC(=O)NN=C1C[C@@H](O)[C@@H](O)[C@@H]2[C@@H]3C(=O)N(c4ccc(F)cc4F)C(=O)[C@@H]3CC[C@H]12 -1.41
CC(=O)OC[C@H]1O[C@H](CC=NO[C@@H](C)c2cc(-c3c(C)cc(C)cc3C)no2)C=C[C@@H]1OC(C)=O 0.629
CCOC(=O)CCN1C(=O)[C@H]2[C@H]3[C@H](O)[C@H](O)CC(=NO[C@@H]4O[C@H](CO)[C@@H](O)[C@H](O)[C@H]4O)[C@H]3CC[C@H]2C1=O -0.163
CCOC(=O)[C@H](CC(C)C)NC(=O)CCC1CC(OC(=O)NCCc2ccc(F)cc2)CC2(CCCC(COC(=O)NCc3cccc(C(F)(F)F)c3)O2)O1 (stereo partly specified) 0.968
C[C@H]1CC[C@@H](C(=O)O)N[C@@H]1c1cccc(N2CCCC2=O)c1 0.677
CC(=O)OC[C@H]1O[C@@H](ON=C2[C@H]3CCn4c(=O)n(-c5ccccc5)c(=O)n4[C@H]3[C@H](O)[C@@H]3O[C@H]23)[C@H](OC(C)=O)[C@@H](OC(C)=O)[C@@H]1OC(C)=O 0.454
CCOC(=O)[C@H](CC(C)C)NC(=O)CCC1CC(OC(=O)NCCc2ccc(F)cc2)CC2(CCCC(COC(=O)NCCCN3CCCC3=O)O2)O1 (stereo partly specified) 0.0591
CC(CCC(=O)OC[C@H]1O[C@H](C#Cc2ccccc2)C=C[C@@H]1Oc1ccc(C)cc1)=NOC[C@@H](C)[C@H](OCc1ccccc1)C(C)C 0.498
CCOC(=O)[C@H](Cc1ccccc1)NC(=O)CCC1CC(OC(=O)NCc2cccc3ccccc23)CC2(CCCC(COC(=O)NCCc3ccccc3OC)O2)O1 (stereo partly specified) 0.185
COC(=O)[C@H](C)NC(=O)CCC1CC(OC(=O)NCCc2ccc(F)cc2)CC2(CCCC(COC(=O)NCCc3ccccc3OC)O2)O1 (stereo partly specified) 0.0923
CCOC(=O)NN=C1C[C@@H](O)[C@@H](O)[C@@H]2[C@@H]3C(=O)N(C[C@@H]4CCCO4)C(=O)[C@@H]3CC[C@H]12 -0.121
CON=C1c2cc(OC)ccc2O[C@H](c2cccc(OC)c2)[C@H]1O 0.72
COC(=O)[C@H](C)NC(=O)CCC1CC(OC(=O)NCc2ccc3c(c2)OCO3)CC2(CCCC(COC(=O)NCCC(C)C)O2)O1 (stereo partly specified) 4.71
C[C@H]1C=CCC(=O)OC[C@H](C)C(=O)N2CCC[C@H]2C(=O)OC1 -0.157
CCCNC(=O)OC[C@H]1O[C@H](CCON=C2C[C@@H](O)[C@@H](O)[C@@H]3[C@@H]4C(=O)N(CC)C(=O)[C@@H]4CC[C@@H]23)C=C[C@@H]1Oc1ccc(OC)cc1 0.584
COC(=O)[C@@H]1CC[C@H](C)[C@@H](c2ccc(C)cc2)N1C(=O)c1ccc(C=NO[C@@H](C)c2cc(-c3c(C)cc(C)cc3C)no2)cc1 0.804
CC(C)(C)N1C(=O)[C@H]2[C@H]3[C@H](O)[C@H](O)CC(=NNC(=O)OCc4ccccc4)[C@H]3CC[C@H]2C1=O -0.0262
CO[C@@H]1COC(=O)CC=C[C@H](C)[C@H](OC)COC(=O)[C@@H]2CCCN2C(=O)CC=C[C@H]1C 0.457
Cc1cc2c(nc1C)CCCCN2CC(O)CN1CCCc2nc(-c3ccc(Br)cc3)ccc21 (stereo unspecified) 0.0477
COc1ccc(O[C@H]2C=C[C@@H](C#Cc3ccccc3)O[C@@H]2CO)cc1 0.323
C#CCCCON=C1C[C@@H](O)[C@@H](O)[C@@H]2[C@@H]3C(=O)N(C[C@@H]4CCCO4)C(=O)[C@@H]3CC[C@H]12 0.189
O=C1[C@H]2[C@H]3[C@H](O)[C@H](O)CC(=NO[C@@H]4O[C@H](CO)[C@@H](O)[C@H](O)[C@H]4O)[C@@H]3CC[C@H]2C(=O)N1c1cccc(Oc2ccccc2)c1 -0.0313
